PubChem BioAssay AID720712 (NMMLSC, 2013)
The source made the active and inactive calls.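 The calls were made as follows: active = EC50 at most 10 µM with response changing by at least 30 points across doses, from an acceptable curve fit; inactive = the rest.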

Molecular target: Cell division control protein 42 homolog (Homo sapiens) (UniProt P60953)
Assay: blockade of fluorescent GTP loading onto wildtype Cdc42 – biochemical, compound preincubation comparison, flow cytometry beads, Bodipy-FL-GTP, mechanism study for Ras-family GTPase inhibitor project, late-stage follow-up (AID 720712)
Conditions: GST-Cdc42 beads, Bodipy-FL-GTP binding, EDTA, protocol B; series mostly up to 100 µM

Cell division control protein 42 homolog (Homo sapiens), sequence (P60953 whole entry, looked up): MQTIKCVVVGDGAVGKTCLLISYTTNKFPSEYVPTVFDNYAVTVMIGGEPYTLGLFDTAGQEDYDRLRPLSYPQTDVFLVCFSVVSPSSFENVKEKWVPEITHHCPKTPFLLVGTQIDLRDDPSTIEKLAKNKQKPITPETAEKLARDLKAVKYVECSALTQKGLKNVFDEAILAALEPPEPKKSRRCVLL

CC1(C)Cc2c(sc(NC(=S)NC(=O)c3cccc(N=[N+]=[N-])c3)c2C(=O)O)CO1
outcome: inactive

CC1(C)Cc2c(sc(NC(=S)NC(=O)c3ccc(N=[N+]=[N-])cc3)c2C(=O)O)CO1
outcome: inactive
